Eight molecules from PubChem BioAssay (Tox21) can be followed below.

Assay [1] can be described thus: qHTS assay to identify small molecule agonists of the NFkB signaling pathway - cell viability counter screen (AID 1159515; calls by dose curve; further: series mostly up to about 61 µM; nearly all actives have a fitted effect of over 55% in size). Put shortly:
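Cells are seeded (2,000 NFkB-bla ME-180 per well), rested overnight, and dosed with DMSO-dissolved compounds for 5 hr at 37 C. Viability is then read by CellTiter-Glo luminescence after 30 min at room temperature.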
(In general: Quantitative high-throughput screening tests each substance at several concentrations.)

A short description of assay [2]: qHTS assay to identify small molecule agonists of the endoplasmic reticulum stress response signaling pathway (AID 1159516; active means well fitted activation curve with a large enough effect in the signal ratio in the repeat runs, not every such curve was filed as active; the % refers to the signal ratio). Put shortly: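 Cells are seeded at 1,500 per well and incubated overnight. Compounds in DMSO are added for 5 hr at 37 C, then beta-lactamase FRET substrate for 2 hr at room temperature, and fluorescence at 460 and 530 nm is measured.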
A short description of assay [3]: qHTS assay to identify small molecule agonists of the endoplasmic reticulum stress response signaling pathway - cell viability counter screen (AID 1159517; calls by dose curve;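 further: HeLa cells carrying an ER stress response element beta-lactamase reporter; series mostly up to about 61 µM; nearly all actives have a fitted effect of over 50% in size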). The method in brief: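 In parallel with the ESRE reporter read, cytotoxicity was scored by CellTiter-Glo luminescence (30 min, room temperature) on HeLa ESRE-bla cells dosed for 5 hr.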
The nature of assay [4]: qHTS assay to identify small molecule antagonists of the retinoid-related orphan receptor gamma (ROR-gamma) signaling pathway - cell viability counter screen (AID 1159520). Further: nearly all actives have a fitted effect of over 50% in size. The method in brief: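 Tet-on ROR gamma CHO cells were given compounds for 2 hr, then doxycycline hyclate at 1 uM final, and incubated 16 hr at 37 C. Viability was measured as ATP content by CellTiter-Glo luminescence.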

The target in assay [5] is Nuclear receptor ROR-gamma (Homo sapiens) (UniProt P51449). Description: qHTS assay to identify small molecule antagonists of the retinoid-related orphan receptor gamma (ROR-gamma) signaling pathway (AID 1159521;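 further: CHO cells with doxycycline inducible ROR-gamma driving an RORE luciferase reporter; top concentration of the series differs between compounds; nearly all actives have a fitted effect of over 50% in size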). Put shortly:
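Tet-on ROR-gamma CHO cells with ROR response element-luciferase reporter; compounds added 2 hr before 1 uM doxycycline induction, then 16 hr at 37 C. Antagonism scored as decreased ONE-Glo luminescence.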

A short description of assay [6]: qHTS assay to identify small molecule agonists of the AP-1 signaling pathway - cell viability counter screen (AID 1159525; calls by dose curve; further: nearly all actives have a fitted effect of over 55% in size). The method in brief:
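Same-well cytotoxicity counter screen of the Tox21 10K library in ME-180 cells. The readout is ATP-dependent luminescence after 5 h compound treatment. Data are normalised to DMSO and tetra n-octyl ammonium bromide controls.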

A short description of assay [7]: qHTS assay to identify small molecule agonists of the AP-1 signaling pathway (AID 1159526; calls by dose curve).
Assay [8] addresses Retinoic acid receptor RXR-alpha (Homo sapiens) (UniProt P19793). Put plainly: qHTS assay to identify small molecule agonists of the RXR signaling pathway (AID 1159527; calls by dose curve; further: nearly all actives have a fitted effect of over 35% in size; further: potency means the concentration at half of the fitted maximal effect). Put shortly: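 GeneBLAzer RXR-alpha-UAS-bla HEK 293T cells in 2% charcoal-stripped FBS medium were exposed to compounds for 16 hr at 37 C in agonist mode. Beta-lactamase reporter read as 460/530 nm FRET ratio after 2 hr substrate loading.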

The nature of assay [9]: qHTS assay to identify small molecule agonists of the RXR signaling pathway - cell viability counter screen (AID 1159529). Further: series mostly up to about 77 µM; nearly all actives have a fitted effect of over 50% in size. The method in brief:
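RXR-alpha-UAS-bla HEK 293T cells in medium with 2% charcoal-stripped FBS were pre-incubated 5 hr, then compound-treated 16 hr at 37 C. Viability was read by CellTiter-Glo luminescence in the same wells as the beta-lactamase assay, with tetraoctyl ammonium bromide as positive control.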

A short description of assay [10]: qHTS assay to identify small molecule antagonists of the retinoid acid receptor (RAR) signaling pathway - cell viability counter screen (AID 1159551). Further: nearly all actives have a fitted effect of over 35% in size. The method in brief: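 Cells (C3RL4) are plated, incubated overnight, dosed with compound in DMSO, then given retinol at 1 uM final. After 6 h at 37 C, CellTiter-Glo is added and luminescence read following 30 min at room temperature.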

Assay [11] can be described thus: qHTS assay to identify small molecule antagonists of the retinoic acid receptor (RAR) signaling pathway (AID 1159552; further: nearly all actives have a fitted effect of over 50% in size). The method in brief: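 Retinol signaling pathway inhibitors screened in C3RL4 RARE-luciferase reporter cells seeded overnight at 37 C, then compounds added with 1 uM (final) retinol as pathway substrate. After 6 hr at 37 C, luciferase luminescence read after 30 min at room temperature.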

Assay [12] in a line: qHTS assay to identify small molecule agonists of the retinoic acid receptor (RAR) signaling pathway (AID 1159553). The method in brief:
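Seed C3RL4 reporter cells at 1,000 per well and incubate overnight at 37 C. Add compounds in DMSO, incubate 6 hr. Add luciferase reagent, wait 30 min at room temperature, read luminescence.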

Assay [13] in a line: qHTS assay to identify small molecule antagonists of the estrogen related receptor (ERR) signaling pathway from Tox21 library - cell viability counter screen (AID 1224834). Further: nearly all actives have a fitted effect of over 30% in size. The method in brief: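 ERR cells, 2,000/well; 6 h settle at 37 C/5% CO2; pin-tool compound transfer in DMSO; 17.5 h at 37 C; CellTiter-Fluor, 30 min; fluorescence intensity.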
For assay [14], the target named is Luciferin 4-monooxygenase (Photinus pyralis) (UniProt P08659). Description: qHTS assay to identify small molecule inhibitors of firefly luciferase (AID 1224835). Further: series mostly up to about 120 µM; nearly all actives have a fitted effect of over 25% in size. The method in brief: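 Biochemical qHTS: compounds run as interplate titrations against purified firefly enzyme, with D-luciferin and ATP each at its KM concentration. Light output recorded by CCD imaging.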

A short description of assay [15]: qHTS assay to identify small molecule agonists of the constitutive androstane receptor (CAR) signaling pathway - cell viability counter screen (AID 1224836). Further: series mostly up to about 92 µM; nearly all actives have a fitted effect of over 45% in size. The method in brief:
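HepG2 cells stably carrying hCAR and a CYP2B6-2.2kb reporter; 15-concentration compounds plus PK11195 (final 0.75 uM), 23 hr at 37 C/5% CO2. Viability read by CellTiter-Fluor fluorescence.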

Assay [16] in a line: qHTS assay to identify small molecule antagonists of the constitutive androstane receptor (CAR) signaling pathway - cell viability counter screen (AID 1224837). Further: series mostly up to about 92 µM; nearly all actives have a fitted effect of over 45% in size. The method in brief:
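Viability was measured with CellTiter-Fluor in a HepG2 line carrying stably transfected hCAR and a CYP2B6-2.2kb construct. Cells were exposed for 23 hr at 37 C to 15 compound concentrations with 50 nM CITCO as agonist.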

Assay [17] is described as follows: qHTS assay to identify small molecule antagonists of the estrogen related receptor signaling pathway with the pleiotropic PPARgamma coactivator (PGC) from Tox21 10K library - cell viability counter screen (AID 1224840; active means well fitted cell-killing curve with a large enough effect in the repeat runs, not every such curve was filed as active; further: nearly all actives have a fitted effect of over 40% in size). The method in brief:
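Multiplexed viability counter screen in the PGC/ERR cell line: cells treated with DMSO-dissolved compounds for 17.5 hours at 37 C, then viability measured as CellTiter-Fluor fluorescence.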

The target in assay [18] is Nuclear receptor subfamily 1 group I member 3 (Homo sapiens) (UniProt Q14994). Put plainly: qHTS assay to identify small molecule antagonists of the constitutive androstane receptor (CAR) signaling pathway (AID 1224838).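 Further: HepG2 cells stably expressing hCAR with CYP2B6 luciferase reporter stimulated by CITCO; nearly all actives have a fitted effect of over 40% in size.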 The method in brief: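 Antagonist mode used CITCO at a final 50 nM to activate CAR in human hepatoma HepG2 cells carrying stable hCAR and a 2.2 kb CYP2B6 promoter-luciferase construct. Compounds were tested at 15 concentrations over 24 h, with luminescence as the end point.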

Assay [19] shares this target. Description: qHTS assay to identify small molecule agonists of the constitutive androstane receptor (CAR) signaling pathway (AID 1224839). Further: nearly all actives have a fitted effect of over 15% in size. Further: potency means the concentration at half of the fitted maximal effect. On activation: series mostly up to about 92 µM. The method in brief: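 HepG2 cells stably co-transfected with hCAR and a CYP2B6-2.2kb luciferase reporter; compounds at 15 concentrations with 0.75 uM PK11195 present. After 24 hr at 37 C, luciferase read by ONE-Glo luminescence.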

Assay [20] is described as follows: qHTS assay to identify small molecule antagonists of the vitamin D receptor (VDR) signaling pathway - cell viability counter screen (AID 743225). Further: nearly all actives have a fitted effect of over 50% in size. The method in brief: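 VDR-UAS-bla HEK 293T cells were plated and incubated 4 h at 37C, then dosed with compound plus 3 nM (final) 1-alpha,25-dihydroxyvitamin D3 for 16 h. After the 2 h beta-lactamase read, viability in the same wells was read as CellTiter-Glo luminescence after 30 min at room temperature.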

Molecules are shown by their SMILES. Inconclusive results are not listed. A number with no mark means an inactive call. Calls of active or inactive are those of the source. Unless noted, the call rests on the fitted dose curve; in most records, active means well fitted curve in the direction sought with a large enough effect in the repeat runs; inconclusive means weak or mixed curves; inactive means no such curve, though single readings can be large; an effect the other way counts as inactive or inconclusive.

Sequence of Retinoic acid receptor RXR-alpha (Homo sapiens) (P19793 whole entry, looked up): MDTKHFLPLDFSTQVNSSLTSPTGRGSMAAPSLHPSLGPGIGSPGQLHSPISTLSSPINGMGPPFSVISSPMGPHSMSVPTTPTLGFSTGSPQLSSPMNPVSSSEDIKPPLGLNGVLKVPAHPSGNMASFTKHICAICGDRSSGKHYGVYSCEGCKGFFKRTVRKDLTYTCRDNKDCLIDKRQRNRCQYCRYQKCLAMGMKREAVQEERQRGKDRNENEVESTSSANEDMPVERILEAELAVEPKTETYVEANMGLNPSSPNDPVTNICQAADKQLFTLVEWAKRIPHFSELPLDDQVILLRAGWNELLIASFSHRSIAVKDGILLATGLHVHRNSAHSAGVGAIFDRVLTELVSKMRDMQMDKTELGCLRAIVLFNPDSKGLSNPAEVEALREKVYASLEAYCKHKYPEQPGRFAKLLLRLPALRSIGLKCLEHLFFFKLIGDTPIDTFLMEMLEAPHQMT
Sequence of Luciferin 4-monooxygenase (Photinus pyralis) (P08659 whole entry, looked up): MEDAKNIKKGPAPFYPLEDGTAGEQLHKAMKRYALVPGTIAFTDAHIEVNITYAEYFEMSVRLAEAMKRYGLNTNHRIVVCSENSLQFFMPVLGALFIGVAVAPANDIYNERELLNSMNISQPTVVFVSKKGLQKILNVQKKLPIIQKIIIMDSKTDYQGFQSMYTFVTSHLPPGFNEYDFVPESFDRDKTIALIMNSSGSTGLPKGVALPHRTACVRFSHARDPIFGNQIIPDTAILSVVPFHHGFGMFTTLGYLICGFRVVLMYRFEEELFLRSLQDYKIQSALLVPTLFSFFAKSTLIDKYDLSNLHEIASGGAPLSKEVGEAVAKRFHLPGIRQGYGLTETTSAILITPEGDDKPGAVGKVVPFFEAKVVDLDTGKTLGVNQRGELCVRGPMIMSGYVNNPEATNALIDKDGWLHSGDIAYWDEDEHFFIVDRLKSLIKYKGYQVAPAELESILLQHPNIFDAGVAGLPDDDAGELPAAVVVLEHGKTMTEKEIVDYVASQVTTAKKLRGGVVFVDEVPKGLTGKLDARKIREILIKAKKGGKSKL
Sequence of Nuclear receptor subfamily 1 group I member 3 (Homo sapiens) (Q14994 whole entry, looked up): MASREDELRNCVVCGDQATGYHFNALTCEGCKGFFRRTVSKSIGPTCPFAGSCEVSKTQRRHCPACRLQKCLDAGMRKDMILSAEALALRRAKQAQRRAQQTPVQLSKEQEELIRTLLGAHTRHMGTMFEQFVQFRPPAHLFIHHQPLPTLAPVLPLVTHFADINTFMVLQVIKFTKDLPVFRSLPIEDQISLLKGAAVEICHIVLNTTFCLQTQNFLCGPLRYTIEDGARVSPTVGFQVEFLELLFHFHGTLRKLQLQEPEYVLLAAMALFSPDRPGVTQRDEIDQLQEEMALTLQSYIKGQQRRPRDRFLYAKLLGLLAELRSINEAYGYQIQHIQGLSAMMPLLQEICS

For the molecule `CC(O)C(CO)C(C)O` (stereo not drawn), the molecule was called inactive in assay [1], in assay [3], in [4], in assay [5], in [6] and in [10]. For the same molecule, the molecule was called inactive in assay [11], in [13], in assay [15], in [16] and in [17]. In addition, the Potency entry in [2], in assay [7], in assay [8], in assay [9], in assay [12] and in assay [14] was “inactive” throughout.
`CC(C)(C)NCC(O)COc1cccc2c1CCC(=O)N2` (stereo not drawn): the outcome in [1], in [3], in assay [4], in assay [5], in assay [6] and in [10] was inactive. Also, the molecule was classed as inactive in [11], in assay [13], in [16], in [18] and in [17]. The Potency entry in assay [2], in [7], in assay [8], in assay [9], in [12] and in assay [14] was “inactive” in each case. For the same molecule, in assay [19], the Potency result is “inactive”.
With `CC(C)(C)c1ccc(N)cc1`, the outcome in [1], in assay [3], in [4], in assay [5], in assay [6] and in assay [10] was inactive. In addition, the result in assay [11], in assay [13], in [16], in assay [18] and in [17] was inactive. Further, the Potency result in assay [2], in [7], in assay [8], in assay [9], in [12] and in assay [14] was “inactive” each time. For the same molecule, the Potency entry in assay [19] is “inactive”.
`O=S(=O)(O)c1cc(I)c(O)c2ncccc12`: the result in assay [1], in [3], in [4], in assay [5], in assay [6] and in assay [10] was inactive. Further, the molecule was called inactive in [11], in assay [13], in assay [15], in assay [16] and in assay [17]. Besides, the Potency result in assay [2], in assay [7], in assay [8], in assay [9], in assay [12] and in assay [14] was “inactive” in each case.
`CC(C)OC(=O)C(C(=O)OC(C)C)=C1SC=CS1`: the outcome in assay [20], in assay [1], in [3], in assay [4], in assay [5] and in [6] was inactive. The molecule was classed as inactive in assay [10], in assay [11], in [13], in assay [16], in assay [18] and in assay [17]. Also, the Potency entry in assay [2], in [7], in assay [8], in [9], in [12] and in assay [14] was “inactive” throughout. The Potency in [19] is 13.3 µM (active).
With `CC12CCCC=C1C(=O)OC2=O` (stereo not drawn), the outcome in [20], in assay [1], in assay [3], in assay [4], in [5] and in assay [6] was inactive. Besides, the molecule was classed as inactive in assay [10], in [11], in assay [13], in assay [15], in assay [16] and in assay [17]. Moreover, the Potency entry in [2], in [7], in assay [8], in assay [9], in [12] and in assay [14] was “inactive” each time.
Regarding `O=C1Nc2ccccc2C1=O`, the result in assay [20], in assay [1], in assay [3], in assay [4], in assay [5] and in assay [6] was inactive. Further, the call in assay [10], in assay [11], in assay [13], in assay [15], in assay [16] and in assay [18] was inactive. Further, in assay [17], the result was inactive. Moreover, the Potency entry in assay [2], in assay [7], in assay [8], in [9], in assay [12] and in assay [14] was “inactive” each time.
Take `O=Cc1ccccc1S(=O)(=O)O`: the result in assay [1], in assay [3], in assay [4], in assay [5], in assay [6] and in assay [10] was inactive. In addition, the result in [11], in assay [15], in assay [16] and in [17] was inactive. In addition, the Potency result in assay [2], in assay [7], in [9], in assay [12], in assay [14] and in [19] was “inactive” throughout. Further, in assay [8], the Potency is 9.77 µM (active).
